Test results: PubChem BioAssay AID463173 (ICCB-Longwood Screening Facility, Harvard Medical School, 2010)
Hit rate of the full screen: of about 52,000 compounds, about 4,300 (8.3%) were called active. Only a selection was taken, and actives are over-represented in it overall. A number with no mark means an inactive call. Cut-off read from the data, not from the text of the source: active = survival mostly below about 52% (no sharp cut-off); inactive = mostly above about 56%.

test system: DeltatarO mutant; assay: growth inhibition of S. aureus wild type versus tarO mutant, primary screen, teichoic acid synthesis inhibitors, RN4220, OD600 (AID 463173); details: OD600, 18 h, active compounds read low, screened at 18.75 µg/mL (by protocol)

| Compound | survival |
| --- | --- |
| Cc1ccc(C)c(N2CCN(C(=O)c3ccc(NC(=O)c4nsc5ccccc45)cc3)CC2)c1 | 67% |
| CC(=O)N1CCCC1c1nc2ccccc2n1Cc1ccccc1F (stereo not given) | 61% |
| CCN(C(=O)Cn1cc(C(=O)c2ccc(F)cc2)c(=O)c2ccc(C)nc21)c1cccc(C)c1 | 71% |
| Cc1ccc(Cn2ccc(NC(=O)c3cc(-c4ccc(Cl)c(Cl)c4)on3)n2)cc1 | 45% (active) |
| COc1cc(NC(=O)Nc2cccc(-c3noc(C)n3)c2)cc(OC)c1OC | 128% |
| Cc1ccc(CNC(=O)Cc2c(C(=O)O)c(C)cn2C)cc1 | 89% |
| CCC1CN(C(=O)N2CCC(C(=O)NCc3ccc(N(C)C)cc3)CC2)c2ccccc2O1 (stereo not given) | 73% |
| COCCn1c(SCC(=O)c2c(C)[nH]c3ccccc23)nc2cc(C(=O)NC(C)C)ccc2c1=O | 68% |
| COc1ccc(-c2noc(CC(=O)Nc3ccc(Br)cc3C)n2)cc1 | 59% |
| CCN(C(=O)CCc1nc(-c2ccc(C)cc2)no1)c1cc(C)ccc1C | -4% (active) |
| Cc1ccc(CNc2cc(C)nc3nc(-c4cccc(C)c4)nn23)cc1 | 124% |
| CCOc1ccc(N(CC)C(=O)c2cc3c(s2)-c2ccc(Cl)cc2SC3)cc1 | 81% |
| CC(=O)N/C(N)=N\c1nc(C)c2ccc(C)cc2n1 | 73% |
| COc1ccc(CN(CCC(c2ccc3c(c2)OCO3)c2ccccc2OC)C(C)=O)cc1 (stereo not given) | 19% (active) |
| COc1ccc(CNC(=O)c2ccc(NC(=O)N3CCSc4ncccc43)cc2)cc1 | 84% |
| CC(C)c1ccc(NC(=O)C2CCC(CNS(=O)(=O)c3ccc4c(c3)CCCC(=O)N4)CC2)cc1 (stereo not given) | 73% |
| Cc1cccc(N(CC(=O)NCCc2ccccc2)S(=O)(=O)c2ccccc2)c1C | 56% (active) |
| COc1cccc(CNC(=O)Cn2c(SCC(=O)Nc3ccc(F)cc3)nc3ccccc32)c1 | 8% (active) |
| Cc1nn(C(=O)c2cccc([N+](=O)[O-])c2C)c(C)c1S(=O)(=O)N1CCOCC1 | 76% |
| COC(=O)c1ccc(NS(=O)(=O)c2ccc3c(c2)n(C)c(=O)c(=O)n3C)cc1 | 79% |
| Cc1ccc2nc(N(Cc3cccnc3)C(=O)C3COc4ccccc4O3)sc2c1 (stereo not given) | 94% |
| Cc1cccc(C(=O)Nc2sc3c(c2C(=O)Nc2ccccc2)CCC3)c1 | 66% |

| Compound | survival |
| --- | --- |
| COc1ccc(-c2noc(N3CCN(c4cccc(C)c4C)CC3)n2)cc1OC | 94% |
| Nc1nn(-c2ccccc2)nc1NC=O | 95% |
| COc1cc(NC(=O)c2cc3cc4ccc(OC)c(Cl)c4nc3s2)cc(OC)c1 | 98% |
| Cc1cc2c(cc1NC(=O)c1ccc(C(C)(C)C)cc1)n(C)c(=O)c(=O)n2C | 84% |
| CCOC(=O)c1cnc2cc(F)c(F)cc2c1Nc1ccccc1O | 156% |
| CC1CCN(c2oc(-c3ccc(COc4ccccc4)o3)nc2C#N)CC1 | 51% |
| COc1ccccc1CCNC(=O)C(=O)NCC(c1ccco1)S(=O)(=O)c1ccccc1 (stereo not given) | 77% |
| CCC(=O)C1=C(c2ccc(F)cc2)N(C(=O)CC)n2c(nnc2-c2ccc(OC)cc2)S1 | 66% |
| COc1cccc(CN(C(=O)c2oc3cc(C)ccc3c2C)C2CCS(=O)(=O)C2)c1 (stereo not given) | 57% |
| Cc1ccccc1Nc1c(-c2ccncc2)nc2ccc(Cl)cn12 | 118% |
| Cc1ccsc1CCN1C(=O)N(c2ccccc2)C(=O)C1CC(=O)Nc1ccc(F)cc1 (stereo not given) | 114% |
| CCCOC(=O)c1cccc(Nc2nc(C(=O)OCC)nc3ccccc23)c1 | 20% (active) |
| CC(C)(C)c1ccc(NC(=O)CSc2nnc3scc(-c4ccccc4)n23)cc1 | 41% (active) |
| NC(=O)CC(c1ccccc1)c1ccc2c(c1)OCO2 (stereo not given) | 97% |
| Cc1sc2c(c1C)c(=O)n(CCc1ccccc1)c(=O)n2Cc1ccccc1Cl | 103% |
| CN1CCN(C2(CNC(=O)c3ccc([N+](=O)[O-])cc3)CCCCC2)CC1 | 102% |
| CCOc1cc(NC(=S)NCCCN2CCOCC2)c(OCC)cc1NC(=O)C1CC1 | 94% |
| Cc1ccc2oc(-c3ccc(Cl)c(NC(=O)Cc4ccccc4)c3)nc2c1 | 95% |
| COc1ccc(CNC(=O)c2ccc3c(c2)N(Cc2cc(C)ccc2C)C(=O)CS3)cc1 | 59% |
| Cc1ccc(CNC(=O)NC2COc3ccccc3C2)cc1 (stereo not given) | 107% |
| CCOC(=O)c1c(C)oc2ncnc(Nc3ccc(OC)cc3OC)c12 | 97% |
| CC1=C(C(=O)Nc2ccc(C)cc2C)C(c2sccc2C)n2ncnc2N1 (stereo not given) | 68% |

| Compound | survival |
| --- | --- |
| Cc1ccc(SCC(=O)Nc2ccc3oc(-c4ccc(F)cc4)nc3c2)cc1 | 80% |
| N#Cc1c[nH]n2c(NC3CCCCC3)c(-c3ccccc3F)nc12 | 56% |
| CCC1(C)CC(=O)c2c(ccc3oc(C(=O)NCc4ccccc4)c(C)c23)O1 (stereo not given) | 44% (active) |
| O=C(CCc1ccccc1)NCc1ccc2c(c1)CCN2C(=O)c1ccc(Cl)cc1 | 77% |
| Cc1cc(C)c2c(n1)SCC(=O)N2CC(=O)Nc1c(C)cccc1C | 98% |
| CCN(c1ccc(OC)cc1)S(=O)(=O)c1ccc2[nH]c3c(c2c1)CCCCC3 | 80% |
| Cc1cc(C)c2c(=O)c3c(oc2c1)C(=O)N(Cc1ccc(F)cc1)C3c1cccc(O)c1 (stereo not given) | 52% (active) |
| CCCCSc1nnc2c(n1)OC(c1ccc(Br)s1)N(C(C)=O)c1ccccc1-2 (stereo not given) | 47% |
| COc1ccc(N2CC(NC(=O)C(c3ccccc3)c3ccccc3)CC2=O)cc1OC (stereo not given) | 90% |
| COc1ccc(CC(CC(=O)O)C(=O)NCc2ccccc2)cc1 (stereo not given) | 81% |
| CCc1cc(=O)[nH]c(SCc2nc(-c3cccc(Cl)c3)no2)n1 | 49% |
| COCCCNC(=O)c1nn(C)c2c1CS(=O)(=O)c1ccccc1-2 | 99% |
| Cc1cccc(C)c1Nc1c(-c2ccccc2F)nc2cccc(C)n12 | 6% (active) |
| CCOc1ccc(NC(=O)CN(c2ccc(Cl)cc2C)S(=O)(=O)c2ccccc2)cc1 | 45% (active) |
| Cc1ccc(-c2nc3ccc(Cl)cn3c2Nc2ccccc2C)s1 | 107% |
| CCc1cccc(C)c1NC(=O)Cn1cc2c(n1)CCCC2 | 99% |
| Cn1nnc2c(N3CCN(c4ccccc4F)CC3)ncnc21 | 83% |
| CC1CCCCN1c1c(S(=O)(=O)c2ccc(Cl)cc2)cnc2ccccc12 (stereo not given) | 102% |
| COc1ccc(-c2nn3c(-c4ccccc4C)nnc3c3ccccc23)cc1 | 2% (active) |
| O=C(NCc1ccccc1F)C(=O)NCC(c1ccco1)S(=O)(=O)c1ccccc1 (stereo not given) | -5% (active) |
| COc1ccc(OC)c2sc(N3CCN(C(=O)CCS(=O)(=O)c4ccc(F)cc4)CC3)nc12 | 94% |
| Cc1ccc(S(=O)(=O)c2cnc(SCC(=O)Nc3cc(C)cc(C)c3)nc2N)cc1 | 102% |

| Compound | survival |
| --- | --- |
| CCOc1ccccc1-c1nc(C(N)=O)c2c(n1)n(-c1ccc3c(c1)OCO3)c(=O)n2C | 79% |
| COc1ccc(-n2c(=O)c3c4c(sc3n(Cc3cc(C)ccc3C)c2=O)CN(C(C)=O)CC4)c(OC)c1 | 93% |
| COc1cccc(Cn2c(=O)n(CC3CCC(C(=O)N4CCOCC4)CC3)c(=O)c3sccc32)c1 (stereo not given) | 124% |
| CCN1c2ccccc2-c2nc(SCC(=O)Nc3cc(F)ccc3F)ncc2S1(=O)=O | 118% |
| Cn1c(=O)c2c(-c3ccccc3)n3c(c2n(C)c1=O)C(c1cccc([N+](=O)[O-])c1)Nc1ccccc1-3 (stereo not given) | 53% |
| O=C(Nc1ccccc1)N(Cc1ccc(F)cc1)c1ccccn1 | 56% |
| Cn1c(=O)c2c(-c3ccccc3)n3c(c2n(C)c1=O)C(c1ccc([N+](=O)[O-])cc1)Nc1ccccc1-3 (stereo not given) | 34% (active) |
| COc1ccc(-c2nc3ccccc3s2)cc1NC(=O)COc1ccccc1C | 142% |
| Cc1ccc(CCNC(=O)C(CC(C)C)NS(=O)(=O)c2ccc3c(c2)oc(=O)n3C)cc1 (stereo not given) | 93% |
| CCSc1ncc(Cl)c(C(=O)N(Cc2ccc(N(C)C)cc2)Cc2ccco2)n1 | 104% |
| CCN1C(C(=O)c2ccccc2)=C(OC(=O)C(C)C)c2ccccc2S1(=O)=O | 67% |
| COCCNC(=O)c1ccc2c(c1)NC(=O)C(CS(=O)(=O)Cc1ccc(F)cc1Cl)N2 (stereo not given) | 130% |
| COCCNc1ccc(-c2nc(-c3ccco3)no2)cc1[N+](=O)[O-] | 54% |
| Cc1ccc(CNC(=O)NCc2noc3ccc(C)cc23)cc1 | 47% |
| CCCC12CN3CC(CCC)(CN(C1)C3c1ccc(OCc3ccccc3)cc1)C2=O (stereo not given) | 112% |
| Cc1cccc(C(=O)N2CCc3cc(CNC(=O)CCc4ccccc4)ccc32)c1 | 60% |
| Cc1cc(C)c2c(n1)nn1c(C)c(CCC(=O)NCc3ccc(Cl)cc3)c(C)nc21 | 80% |
| Cn1cc(C(c2ccccc2)c2ccc(Cl)s2)c2ccccc21 (stereo not given) | 102% |
| Cc1cccc(OCCCCn2c(C3CC(=O)N(c4ccccc4Cl)C3)nc3ccccc32)c1 (stereo not given) | 10% (active) |
